The full list was thinned out, with the strongest signals kept by preference.
What was measured:
Test in all cases: glycan array binding signal (z-score within array); higher = stronger binding
Conditions in all cases: glycan notation: IUPAC condensed, linker removed; mutation: H262T
[1] = target: Fuc(a1-2)Gal(b1-3)GalNAc(a1-3)[Fuc(a1-2)]Gal(b1-4)Glc
How it was run: (§1)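 Columns mapping to the same glycan were averaged after glycan names were converted to IUPAC-condensed notation. The data come from 3228 arrays in the Consortium for Functional Glycomics database, limited to those with an available protein sequence. Binding is reported as a within-array Z-score averaged across arrays of one protein sequence and across linkers.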

[2] = target: Fuc(a1-2)Gal(b1-3)GlcNAc(b1-3)[Gal(b1-4)GlcNAc(b1-6)]Gal(b1-4)Glc
How it was run: as §1

[3] = target: Fuc(a1-2)Gal(b1-4)GlcNAc
How it was run: as §1

[4] = target: Fuc(a1-2)Gal(b1-4)GlcNAc(b1-6)GalNAc
How it was run: as §1

[5] = target: Fuc(a1-2)Gal6S(b1-3)GlcNAc6S
How it was run: as §1

[6] = target: Fuc(a1-2)[Gal(a1-3)]Gal
How it was run: as §1

[7] = target: Fuc(a1-2)[Gal(a1-3)]Gal(b1-4)GlcNAc(b1-2)Man(a1-3)[Fuc(a1-2)[Gal(a1-3)]Gal(b1-4)GlcNAc(b1-2)Man(a1-6)]Man(b1-4)GlcNAc(b1-4)GlcNAc
How it was run: as §1

[8] = target: Fuc(a1-2)[Gal(a1-3)]Gal(b1-4)[Fuc(a1-3)]Glc
How it was run: as §1

[9] = target: Fuc(a1-2)[GalNAc(a1-3)]Gal(b1-3)GlcNAc(b1-6)GalNAc
How it was run: as §1

[10] = target: Fuc(a1-2)[GalNAc(a1-3)]Gal(b1-4)GlcNAc(b1-2)Man
How it was run: as §1

[11] = target: Fuc(a1-2)[GalNAc(a1-3)]Gal(b1-4)GlcNAc(b1-6)GalNAc
How it was run: as §1

[12] = target: Fuc(a1-2)[GalNAc(a1-4)]Gal(b1-4)GlcNAc
How it was run: as §1

[13] = target: Fuc(a1-2)[GalNAc(b1-3)]Gal
How it was run: as §1

[14] = target: Fuc(a1-4)GlcNAc
How it was run: as §1

[15] = target: Gal(a1-3)Gal
How it was run: as §1

[16] = target: Gal(a1-3)Gal(b1-3)GlcNAc(b1-6)GalNAc
How it was run: as §1

[17] = target: Gal(a1-3)Gal(b1-4)GlcNAc(b1-2)Man
How it was run: as §1

[18] = target: Gal(a1-3)Gal(b1-4)GlcNAc(b1-6)GalNAc
How it was run: as §1

[19] = target: Gal(a1-4)Gal(b1-4)GlcNAc(b1-2)Man(a1-3)[Gal(a1-4)Gal(b1-4)GlcNAc(b1-2)Man(a1-6)]Man(b1-4)GlcNAc(b1-4)GlcNAc
How it was run: as §1

[20] = target: Gal(b1-3)GlcNAc(b1-6)GalNAc
How it was run: as §1

[21] = target: Gal(b1-3)[Fuc(a1-4)]GlcNAc(b1-2)Man
How it was run: as §1

[22] = target: Gal(b1-4)Glc6S
How it was run: as §1

[23] = target: Gal(b1-4)GlcNAc(a1-6)Gal(b1-4)GlcNAc
How it was run: as §1

[24] = target: Gal(b1-4)GlcNAc(b1-2)[Gal(b1-4)GlcNAc(b1-4)]Man(a1-3)[GlcNAc(b1-4)][Gal(b1-4)GlcNAc(b1-2)[Gal(b1-4)GlcNAc(b1-6)]Man(a1-6)]Man(b1-4)GlcNAc(b1-4)GlcNAc
How it was run: as §1

[25] = target: Gal(b1-4)GlcNAc(b1-3)Gal(b1-4)GlcNAc(b1-3)Gal(b1-4)GlcNAc(b1-2)Man(a1-3)[Gal(b1-4)GlcNAc(b1-3)Gal(b1-4)GlcNAc(b1-3)Gal(b1-4)GlcNAc(b1-2)Man(a1-6)]Man(b1-4)GlcNAc(b1-4)GlcNAc
How it was run: as §1

[26] = target: Gal(b1-4)GlcNAc(b1-3)Gal(b1-4)GlcNAc(b1-3)GalNAc
How it was run: as §1

[27] = target: Gal(b1-4)GlcNAc(b1-6)Gal(b1-4)GlcNAc
How it was run: as §1

[28] = target: Gal(b1-4)GlcNAc(b1-6)GalNAc
How it was run: as §1

[29] = target: Gal(b1-4)GlcNAc(b1-6)[Gal(b1-4)GlcNAc(b1-3)]GalNAc
How it was run: as §1

[30] = target: Gal3S(b1-3)GlcNAc
How it was run: as §1

[31] = target: GalNAc(b1-3)GlcNAc
How it was run: as §1

[32] = target: GlcA3S(b1-3)Gal(b1-4)GlcNAc(b1-3)Gal(b1-4)Glc
How it was run: as §1

[33] = target: GlcNAc(a1-4)Gal(b1-4)GlcNAc
How it was run: as §1

[34] = target: GlcNAc(b1-2)[GlcNAc(b1-6)]Man(a1-6)[GlcNAc(b1-2)Man(a1-3)]Man(b1-4)GlcNAc(b1-4)[Fuc(a1-6)]GlcNAc
How it was run: as §1

[35] = target: GlcNAc(b1-3)Gal
How it was run: as §1

[36] = target: GlcNAc(b1-3)Gal(b1-3)GalNAc
How it was run: as §1

[37] = target: GlcNAc(b1-3)Gal(b1-4)GlcNAc(b1-3)Gal(b1-4)GlcNAc(b1-3)Gal(b1-4)GlcNAc(b1-2)[GlcNAc(b1-3)Gal(b1-4)GlcNAc(b1-3)Gal(b1-4)GlcNAc(b1-3)Gal(b1-4)GlcNAc(b1-6)]Man(a1-6)[GlcNAc(b1-3)Gal(b1-4)GlcNAc(b1-3)Gal(b1-4)GlcNAc(b1-3)Gal(b1-4)GlcNAc(b1-2)Man(a1-3)]Man(b1-4)GlcNAc(b1-4)[Fuc(a1-6)]GlcNAc
How it was run: as §1

[38] = target: GlcNAc(b1-4)GlcNAc(b1-4)GlcNAc(b1-4)GlcNAc(b1-4)GlcNAc(b1-4)GlcNAc
How it was run: as §1

[39] = target: GlcNAc(b1-6)GalNAc
How it was run: as §1

[40] = target: Kdn(a2-3)Gal(b1-3)GalNAc
How it was run: as §1

[41] = target: Kdn(a2-3)Gal(b1-4)GlcNAc
How it was run: as §1

[42] = target: Man(a1-3)[Man(a1-6)]Man(a1-6)[Man(a1-2)Man(a1-3)]Man(b1-4)GlcNAc(b1-4)GlcNAc
How it was run: as §1

[43] = target: Man(b1-4)GlcNAc
How it was run: as §1

[44] = target: Neu5Ac(a2-3)Gal(b1-3)GalNAc
How it was run: as §1

[45] = target: Neu5Ac(a2-3)Gal(b1-3)GalNAc6S
How it was run: as §1

[46] = target: Neu5Ac(a2-3)Gal(b1-3)GlcNAc
How it was run: as §1

[47] = target: Neu5Ac(a2-3)Gal(b1-4)GlcNAc(b1-2)Man(a1-3)[Neu5Ac(a2-3)Gal(b1-4)GlcNAc(b1-2)Man(a1-6)]Man(b1-4)GlcNAc(b1-4)GlcNAc
How it was run: as §1

[48] = target: Neu5Ac(a2-3)Gal(b1-4)GlcNAc(b1-6)GalNAc
How it was run: as §1

[49] = target: Neu5Ac(a2-3)Gal6S(b1-4)GlcNAc
How it was run: as §1

[50] = target: Neu5Ac(a2-3)Gal6S(b1-4)[Fuc(a1-3)]GlcNAc
How it was run: as §1

[51] = target: Neu5Ac(a2-3)GalNAc(b1-4)GlcNAc
How it was run: as §1

[52] = target: Neu5Ac(a2-6)Gal(b1-4)GlcNAc(b1-2)Man(a1-6)[Gal(b1-4)GlcNAc(b1-2)Man(a1-3)]Man(b1-4)GlcNAc(b1-4)GlcNAc
How it was run: as §1

[53] = target: Neu5Ac(a2-6)Gal(b1-4)GlcNAc(b1-3)Gal(b1-3)GlcNAc
How it was run: as §1

[54] = target: Neu5Ac(a2-6)Gal(b1-4)GlcNAc(b1-3)Gal(b1-4)GlcNAc(b1-3)[Neu5Ac(a2-6)Gal(b1-4)GlcNAc(b1-3)Gal(b1-4)GlcNAc(b1-6)]GalNAc
How it was run: as §1

[55] = target: Neu5Ac(a2-6)Gal(b1-4)GlcNAc(b1-3)Gal(b1-4)GlcNAc(b1-6)[Gal(b1-3)]GalNAc
How it was run: as §1

[56] = target: Neu5Ac(a2-6)GalNAc(b1-4)GlcNAc6S
How it was run: as §1

[57] = target: Neu5Ac(a2-6)GlcNAc(b1-4)GlcNAc(b1-4)GlcNAc
How it was run: as §1

[58] = target: Neu5Ac9Ac(a2-3)Gal(b1-3)GlcNAc
How it was run: as §1

[59] = target: Neu5Gc(a2-3)Gal(b1-4)GlcNAc
How it was run: as §1

B1: MGL6A (Homo sapiens) (protein)
chain: MTRTYENFQYLENKVKVQGFKNGPLPLQSLLQRLCSGPCHLLLSLGLGLLLLVIICVVGFQNSKFQRDLVTLRTDFSNFTSNTVAEIQALTSQGSSLEETIASLKAEVEGFKQERQAVHSEMLLRVQQLVQDLKKLTCQVATLNNNGEEASTEGTCCPVNWVEHQDSCYWFSHSGMSWAEAEKYCQLKNAHLVVINSREEQNFVQKYLGSAYTWMGLSDPEGAWKWVDGTDYATGFQNWKPGQPDDWQGHGLGGGEDCAHFTPDGRWNDDVCQRPYHWVCEAGLGQTSQESH
glycan array binding signal (z-score) [1]: -0.173 | glycan array binding signal (z-score) [2]: -0.175 | glycan array binding signal (z-score) [3]: -0.174 | glycan array binding signal (z-score) [4]: 7.25 | glycan array binding signal (z-score) [5]: -0.154 | glycan array binding signal (z-score) [6]: -0.171 | glycan array binding signal (z-score) [7]: -0.165 | glycan array binding signal (z-score) [8]: -0.177 | glycan array binding signal (z-score) [9]: 5.97 | glycan array binding signal (z-score) [10]: -0.176 | glycan array binding signal (z-score) [11]: 5.98 | glycan array binding signal (z-score) [12]: 4.51 | glycan array binding signal (z-score) [13]: 5.17 | glycan array binding signal (z-score) [14]: -0.173 | glycan array binding signal (z-score) [15]: -0.171 | glycan array binding signal (z-score) [16]: 7.68 | glycan array binding signal (z-score) [17]: -0.18 | glycan array binding signal (z-score) [18]: 7.07 | glycan array binding signal (z-score) [19]: -0.168 | glycan array binding signal (z-score) [20]: 6.2 | glycan array binding signal (z-score) [21]: -0.169 | glycan array binding signal (z-score) [22]: -0.172 | glycan array binding signal (z-score) [23]: -0.172 | glycan array binding signal (z-score) [24]: -0.197 | glycan array binding signal (z-score) [25]: -0.169 | glycan array binding signal (z-score) [26]: -0.172 | glycan array binding signal (z-score) [27]: -0.172 | glycan array binding signal (z-score) [28]: 3.65 | glycan array binding signal (z-score) [29]: -0.172 | glycan array binding signal (z-score) [30]: -0.208 | glycan array binding signal (z-score) [31]: 0.976 | glycan array binding signal (z-score) [32]: -0.178 | glycan array binding signal (z-score) [33]: -0.173 | glycan array binding signal (z-score) [34]: -0.173 | glycan array binding signal (z-score) [35]: -0.178 | glycan array binding signal (z-score) [36]: -0.166 | glycan array binding signal (z-score) [37]: -0.162 | glycan array binding signal (z-score) [38]: -0.175 | glycan array binding signal (z-score) [39]: 5.17 | glycan array binding signal (z-score) [40]: -0.176 | glycan array binding signal (z-score) [41]: -0.161 | glycan array binding signal (z-score) [42]: -0.153 | glycan array binding signal (z-score) [43]: -0.172 | glycan array binding signal (z-score) [44]: -0.16 | glycan array binding signal (z-score) [45]: -0.171 | glycan array binding signal (z-score) [46]: -0.176 | glycan array binding signal (z-score) [47]: -0.123 | glycan array binding signal (z-score) [48]: 6.48 | glycan array binding signal (z-score) [49]: -0.173 | glycan array binding signal (z-score) [50]: -0.177 | glycan array binding signal (z-score) [51]: -0.169 | glycan array binding signal (z-score) [52]: -0.172 | glycan array binding signal (z-score) [53]: -0.175 | glycan array binding signal (z-score) [54]: -0.172 | glycan array binding signal (z-score) [55]: -0.166 | glycan array binding signal (z-score) [56]: -0.176 | glycan array binding signal (z-score) [57]: -0.175 | glycan array binding signal (z-score) [58]: -0.175 | glycan array binding signal (z-score) [59]: -0.175

Reference: the supplement of paper PMC8728848
